High-throughput results (PubChem BioAssay)
ATXN2 expr inh: Primary qHTS for Inhibitors of ATXN expression | HEK-293 ATXN2-luciferase reporter, luminescence, 24 h | Potency, µM (highest dose often 57 µM), for the others: top-dose activity change, negative = inhibition, most hits filed as inhibitors | 0.72% of 360,000 active | AID 1745845, 2022; further: potency means the concentration at half of the fitted maximal effect; on the % scale 0 is the no-effect control and ±100 the full control effect; nearly all actives have a fitted effect of over 55% in size
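qHTS (up to 57 uM final) was run with 24 h compound exposure of reporter cells at 37 °C. Each well was multiplexed: SteadyGlo luminescence measured ATXN2-luciferase expression after a fluorogenic Gly-Phe-AFC viability readout (25 uM final).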
CtBP-E1A blk: qHTS Assay for Inhibitors of the CtBP/E1A Interaction. CtBP / adenovirus E1A interaction (AlphaScreen). AlphaScreen GST-E1A/His-CtBP binding, 1536-well; active compounds read low. activity change, % (concentration not given with the values). 0.49% of 340,000 active; in the data active means activity change below about -65%; inconclusive means mostly about -30% to -63%; further: on the % scale 0 is the no-effect control and ±100 the full control effect
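Protein mix (5X: 125 nM each GST-E1A, His-CtBP) was incubated with pinned compound 2 h at 37 deg C in dark, in 50 mM Tris pH 8.0 buffer with 300 mM NaCl. Glutathione donor and nickel acceptor beads followed; AlphaScreen signal read after 1 h.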
ATXN viability: Viability Counterscreen for Primary qHTS for Inhibitors of ATXN expression | S2 cells (HEK-293 line with an ATXN2-luciferase reporter) viability, CellTiter-Fluor protease fluorescence, 24 h | Potency, µM (doses to about 56.7 µM), hits mostly cytotoxic | 0.49% of 400,000 active; further: potency means the concentration at half of the fitted maximal effect; nearly all actives have a fitted effect of over 40% in size
TGFb SMAD3 inh: qHTS for Inhibitors of TGF-b; 1.2% of 410,000 active; Potency, µM (highest dose often 46.1 µM), for the others: at the top dose activity, negative = inhibition, usual class: inhibitors; HepG2 CAGA-GFP TGF-b/SMAD3 reporter, GFP fluorescence, 18 h; TGF-beta stimulated, 500 pg/mL final; further: potency means the concentration at half of the fitted maximal effect; on the % scale 0 is the no-effect control and ±100 the full control effect; nearly all actives have a fitted effect of over 65% in size
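Smad-responsive CAGA-GFP expression was quantified in HEPG2 cells exposed to compounds and 500 pg/mL final TGF-beta for 18 h at 37 degrees C; unstimulated wells defined full inhibition.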
HepG2 tox-1: qHTS for Inhibitors of TGF-b: Cytotox Counterscreen; AID 588856, 2011; 0.76% of 410,000 active; Potency, µM (doses to about 46.1 µM), without a hit: at the highest dose activity change, negative = cytotoxicity, usual class: cytotoxic; HepG2 CAGA-GFP viability, ATP luminescence, 18 h; further: potency means the concentration at half of the fitted maximal effect
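CellTiter-Glo luminescence gave cytotoxicity after 18 hours at 37 degrees C. The cells were HepG2 CAGA-GFP in 1% FBS DMEM, stimulated with 500 pg/mL TGF-beta after compound addition. %Activity was normalised to no-cell wells (complete cell-killing) and DMSO (no toxicity), and curves were fitted and classified.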
Six1-Eya2 blk: qHTS Assay for Inhibitors of the Six1/Eya2 Interaction; Homeobox protein SIX1 (Homo sapiens) + Protein phosphatase EYA2 (Homo sapiens), …; AlphaScreen GST-Six1/His-Eya2 binding, biochemical; active compounds read low; activity change, % (test concentration not listed); 0.56% of 360,000 active; AID 651725, 2012; in the data active means activity change below about -65%; inconclusive means mostly about -30% to -63%; further: on the % scale 0 is the no-effect control and ±100 the full control effect
Target sequence (O00167 whole entry, looked up): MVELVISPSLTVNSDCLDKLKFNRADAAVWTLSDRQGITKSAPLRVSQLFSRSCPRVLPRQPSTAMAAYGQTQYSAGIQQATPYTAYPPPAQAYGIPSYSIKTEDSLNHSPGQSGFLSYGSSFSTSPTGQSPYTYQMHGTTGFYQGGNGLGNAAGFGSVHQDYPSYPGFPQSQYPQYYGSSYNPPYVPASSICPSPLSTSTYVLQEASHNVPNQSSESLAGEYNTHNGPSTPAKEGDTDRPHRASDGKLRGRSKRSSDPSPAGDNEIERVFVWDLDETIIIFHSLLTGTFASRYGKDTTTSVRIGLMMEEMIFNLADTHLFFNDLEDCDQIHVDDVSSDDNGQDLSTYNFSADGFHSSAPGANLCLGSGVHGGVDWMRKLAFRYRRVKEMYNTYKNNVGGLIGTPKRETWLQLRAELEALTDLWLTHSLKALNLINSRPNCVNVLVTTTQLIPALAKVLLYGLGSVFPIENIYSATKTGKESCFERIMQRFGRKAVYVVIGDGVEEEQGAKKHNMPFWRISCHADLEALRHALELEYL
Target sequence (Q15475 whole entry, looked up): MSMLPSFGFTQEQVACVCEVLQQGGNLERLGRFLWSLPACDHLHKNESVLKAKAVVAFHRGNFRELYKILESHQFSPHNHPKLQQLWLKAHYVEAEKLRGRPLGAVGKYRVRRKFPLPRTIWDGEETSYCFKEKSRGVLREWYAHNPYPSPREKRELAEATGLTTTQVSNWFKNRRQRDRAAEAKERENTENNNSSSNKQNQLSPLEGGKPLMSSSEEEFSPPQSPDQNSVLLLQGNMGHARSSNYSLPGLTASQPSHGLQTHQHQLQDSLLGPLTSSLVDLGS
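AlphaScreen luminescence read after one hour at 37 °C in darkness. Pin-transferred compounds met GST-Six1 and His-Eya2 protein (5X stock 250 nM/500 nM) plus glutathione donor and Ni-chelate acceptor beads (5X, 50 ug/mL).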
TGFb CAGA inh: qHTS for Inhibitors of TGF-b: Confirmation of Cherry Picks; 63% of 1,600 active; HepG2 CAGA-GFP TGF-b reporter, GFP fluorescence, 18 h; cells stimulated with TGF-beta, 500 pg/mL; shares compounds with TGFb SMAD3 inh; Potency, µM (titrated, usually from 46.1 µM), for inactives: at the top dose activity, negative = inhibition, actives largely listed as inhibitors; further: potency means the concentration at half of the fitted maximal effect; on the % scale 0 is the no-effect control and ±100 the full control effect; nearly all actives have a fitted effect of over 65% in size
HepG2 tox-2: qHTS for Inhibitors of TGF-b: Cytotox Counterscreen for Cherry Picks. Potency, µM (doses to about 46.1 µM), for inactives: top-dose activity, negative = cytotoxicity, hits mostly inhibitors. HepG2 CAGA-GFP viability, ATP luminescence, 18 h; cells stimulated with TGF-beta, 500 pg/mL. 27% of 1,600 active. shares compounds with TGFb SMAD3 inh. AID 720535, 2013; further: potency means the concentration at half of the fitted maximal effect; on the % scale 0 is the no-effect control and ±100 the full control effect; nearly all actives have a fitted effect of over 70% in size
CCL64 TGFb inh: qHTS for Inhibitors of TGF-b: CCL64 Cells Orthogonal Assay for Cherry Picks; Potency, µM (top dose mostly 46.1 µM), without a hit: at the top dose activity, negative = inhibition, hits mostly inhibitors; shares compounds with TGFb SMAD3 inh; 41% of 1,600 active; AID 720536, 2013; CCL64 CAGA-GFP reporter, TGF-b stimulated, GFP fluorescence, 18 h; further: potency means the concentration at half of the fitted maximal effect; nearly all actives have a fitted effect of over 65% in size
COP TGFb inh: qHTS for Inhibitors of TGF-b: Hit Validation in HepG2 Cells using COP promoter. shares compounds with TGFb SMAD3 inh. AID 720537, 2013. 3% of 1,600 active. Potency, µM (doses to about 46.1 µM), without a hit: top-dose activity, negative = inhibition, most hits filed as inhibitors. HepG2 COP-GFP TGF-b reporter, GFP fluorescence, 18 h; cells stimulated by added recombinant TGF-beta; further: potency means the concentration at half of the fitted maximal effect; nearly all actives have a fitted effect of over 70% in size
An asterisk follows results filed as active. Only some compounds are listed: those with a hit (about 2.8% of all), similar ones and a draw of the others. Unless noted, the call rests on the fitted dose curve; in most records, active means well fitted curve in the direction sought with a large enough effect; inconclusive means small, poorly fitted or top-dose-only effect, or another doubt; inactive means no such curve, though single readings can be large; an effect the other way counts as inactive or inconclusive.

`CC(C)(C)c1ccc(S(=O)(=O)N2CCC(c3nc4ccc(Cl)cc4[nH]3)CC2)cc1` gave ATXN2 expr inh inconclusive, CtBP-E1A blk 7, ATXN viability inactive, TGFb SMAD3 inh 20µM*, HepG2 tox-1 -28%, Six1-Eya2 blk 2, TGFb CAGA inh 16µM*, HepG2 tox-2 inconclusive, CCL64 TGFb inh inconclusive and COP TGFb inh 46%.
For Cc1cc(Nc2cccc(Cl)c2)nc2ccc(NC(=O)c3cccc(N(C)C)c3)cc12 the results were ATXN2 expr inh -12%, ATXN viability inactive, TGFb SMAD3 inh -2% and HepG2 tox-1 -28%.
O=C(/C=C/c1cccc([N+](=O)[O-])c1)c1ccc([N+](=O)[O-])o1 was read as ATXN2 expr inh inconclusive, CtBP-E1A blk 1, ATXN viability 3.5µM*, TGFb SMAD3 inh 1.3µM*, HepG2 tox-1 4.5µM*, Six1-Eya2 blk 1, TGFb CAGA inh 2.9µM*, HepG2 tox-2 8.2µM*, CCL64 TGFb inh 1.6µM* and COP TGFb inh inconclusive.
`CC(C)=CCC/C(C)=C/CNC(=O)C[C@H]1C[C@H](C(=O)N2CCOCC2)[C@@]2(C)c3[nH]c4ccc(Cl)cc4c3CCN2C1=O` gave ATXN2 expr inh 4%, CtBP-E1A blk 5, ATXN viability inactive, TGFb SMAD3 inh 10µM*, HepG2 tox-1 18µM*, Six1-Eya2 blk 3, TGFb CAGA inh 13µM*, HepG2 tox-2 inconclusive, CCL64 TGFb inh 13µM* and COP TGFb inh -20%.
For CCOc1ccc(CNC(=O)Cn2nc(C)c3sc4ccccc4c3c2=O)cc1 the results were TGFb SMAD3 inh inconclusive and HepG2 tox-1 -41%.
Cc1ccc(NC(=O)c2oc3c(c2C)-c2[nH]ncc2CC3)c(Cl)c1 was read as TGFb SMAD3 inh 0% and HepG2 tox-1 -24%.
For COc1ccc2sc(N(CCN(C)C)C(=O)/C=C/c3cccs3)nc2c1 the results were CtBP-E1A blk 8, ATXN viability inconclusive, TGFb SMAD3 inh inconclusive, HepG2 tox-1 20µM* and Six1-Eya2 blk 0.
For CC1CCCN(S(=O)(=O)c2ccc(S(=O)(=O)NC(C)c3cccs3)cc2)C1 (stereo not drawn) the results were ATXN2 expr inh -7%, CtBP-E1A blk 0, ATXN viability inactive, TGFb SMAD3 inh inconclusive, HepG2 tox-1 -15%, Six1-Eya2 blk -5, TGFb CAGA inh inconclusive, HepG2 tox-2 -11%, CCL64 TGFb inh 3% and COP TGFb inh -4%.
`O=C(Nc1cccc(C(F)(F)F)c1)C1Cc2c(-c3ccc(Cl)cc3)ccnc2O1` (stereo not drawn) gave ATXN2 expr inh -28%, CtBP-E1A blk 6, ATXN viability inconclusive, TGFb SMAD3 inh 8.9µM*, HepG2 tox-1 -62%, Six1-Eya2 blk 3, TGFb CAGA inh inconclusive, HepG2 tox-2 inconclusive, CCL64 TGFb inh inconclusive and COP TGFb inh 38%.
`O=C(NNC(=O)c1ccc(Oc2ccc(C3SCCS3)cc2)o1)c1ccc(Cl)cc1` gave ATXN viability inactive, TGFb SMAD3 inh -12%, HepG2 tox-1 -23% and Six1-Eya2 blk -4.
`O=C(NC(c1ccc(Cl)cc1)c1cnccn1)C1CCN(CCCOc2ccccc2)CC1` (stereo not drawn) gave ATXN2 expr inh -9%, CtBP-E1A blk -9, ATXN viability inactive, TGFb SMAD3 inh 31%, HepG2 tox-1 -10% and Six1-Eya2 blk -6.
Screening CCn1c(=N)n(CCOc2ccc(Br)cc2)c2ccccc21 returned TGFb SMAD3 inh 8.9µM* and HepG2 tox-1 -99%.
Screening O=c1[nH]c(=O)n(C2C[C@H](O)[C@@H](CO)O2)cc1C(F)(F)F (stereo partly drawn) returned ATXN2 expr inh inconclusive, CtBP-E1A blk 4, ATXN viability inconclusive, TGFb SMAD3 inh -3%, HepG2 tox-1 -4% and Six1-Eya2 blk 3.
CCOc1cccc2sc(NC(=O)CCS(=O)(=O)c3ccccc3)nc12 was read as ATXN2 expr inh -9%, CtBP-E1A blk -14, ATXN viability inactive, TGFb SMAD3 inh 14µM*, HepG2 tox-1 -8%, Six1-Eya2 blk 7, TGFb CAGA inh 12µM*, HepG2 tox-2 23µM*, CCL64 TGFb inh 18µM* and COP TGFb inh inconclusive.
`CCCCNc1nc(=S)[nH]c2cc(OC)c(OC)cc12` gave ATXN2 expr inh 5%, CtBP-E1A blk -93*, ATXN viability inactive, TGFb SMAD3 inh 1%, HepG2 tox-1 -3% and Six1-Eya2 blk -91*.
